Inconclusive results are not listed. Activity calls are given as the source filed them. Unless noted, calls come from the whole dose curve; as a rule, active = well fitted curve in the direction sought with a large enough effect in the repeat runs; inconclusive = weak or mixed curves; inactive = no such curve, though single readings can be large; an effect the other way counts as inactive or inconclusive.
Tests used:
[1] = molecular target: Estrogen receptor (Homo sapiens) (UniProt P03372); experiment: qHTS assay to identify small molecule agonists of the estrogen receptor alpha (ER-alpha) signaling pathway in the presence of an antagonist (AID 1259383; calls by dose curve; note: top concentration of the series differs between compounds; nearly all actives have a fitted effect of over 15% in size)
How it was run: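 ER-alpha agonism measured under antagonist challenge: 10.0nM ICI-182,780 (final) plus compound, 15 concentrations, 22hr, VM7Luc4E2 ERE-luciferase cells. Read by luminescence.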

[2] = qHTS assay to identify small molecule agonists or antagonists of the thyroid stimulating hormone receptor (TSHR) signaling pathway - wild type cell line counter screen (AID 1259384; calls by dose curve)
How it was run: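 Counter screen in untransfected Hek293: compounds (15-point titration, triplicate) plus phosphodiesterase inhibitor Ro20-1724 added after 18 h plating; 30 min RT. Intracellular cAMP via competitive d2/cryptate immunoassay, 1 h incubation.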

[3] = molecular target: Thyrotropin receptor (Homo sapiens) (UniProt P16473); experiment: qHTS assay to identify small molecule antagonists of the thyroid stimulating hormone receptor (TSHR) signaling pathway (AID 1259385; calls by dose curve; note: nearly all actives have a fitted effect of over 20% in size)
How it was run: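 Antagonist mode: compound-treated TSHR-expressing HEK293 cells were stimulated with 1.5 ng/mL TSH (final) in presence of Ro20-1724 for 30 min at RT. HTRF cAMP detection after 1 h; each compound tested at 15 concentrations, triplicate.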

[4] = molecular target: Progesterone receptor (Homo sapiens) (UniProt P06401); experiment: qHTS assay to identify small molecule agonists of the progesterone receptor (PR) signaling pathway (AID 1346784; calls by dose curve; note: nearly all actives have a fitted effect of over 30% in size)
How it was run: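 HEK 293T PR-UAS-bla reporter cells, 2% charcoal-stripped FBS; 6 hr settle at 37C/5% CO2, compound (DMSO) 16 hr, LiveBLAzer B/G FRET substrate 2 hr RT, fluorescence intensity read.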

[5] = molecular target: Progesterone receptor (Homo sapiens) (UniProt P06401); experiment: qHTS assay to identify small molecule antagonists of the progesterone receptor (PR) signaling pathway (AID 1346795; active = well fitted inhibition curve with a large enough effect in the signal ratio in the repeat runs, not every such curve was filed as active; the % refers to the signal ratio)
How it was run: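 Beta-lactamase reporter, HEK293T PR-UAS-bla line; 2% charcoal-stripped FBS; 6 hr pre-incubation, 37C/5% CO2. Compound + R5020 1 nM final, 16 hr. LiveBLAzer B/G FRET substrate, 2 hr RT; fluorescence intensity read.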

[6] = qHTS assay to identify small molecule antagonists of the progesterone receptor (PR) signaling pathway - cell viability counter screen (AID 1346798); note: series mostly up to about 92 µM; nearly all actives have a fitted effect of over 50% in size
How it was run: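 Luminescence readout (CellTiter-Glo, 30 min, RT) of viability in PR-UAS-bla HEK293T cells exposed to compound and R5020 agonist for 16 hr at 37C, 5% CO2; run in the same wells as the beta-lactamase reporter read.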

[7] = qHTS assay to identify small molecule agonists of the progesterone receptor (PR) signaling pathway - cell viability counter screen (AID 1346799; calls by dose curve; note: nearly all actives have a fitted effect of over 45% in size)
How it was run: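 HEK293T PR-UAS-bla, 3,000 cells/well, 2% charcoal-stripped FBS; 6 h settle, compound 16 h at 37C/5% CO2; LiveBLAzer 2 h RT, then CellTiter-Glo 30 min RT, luminescence read.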

[8] = qHTS assay to identify small molecule antagonists of the TGF-beta/Smad signaling pathway - cell viability counter screen (AID 1346824); note: nearly all actives have a fitted effect of over 50% in size
How it was run: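 Cytotoxicity counter-screen run in the same wells as the beta-lactamase Smad reporter read: CellTiter-Glo luminescence after 30 min at room temperature. HEK 293T SBE-bla cells had 5 hr compound exposure at 37 C with TGF-beta1 (0.25 ng/mL stock).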

[9] = qHTS assay to identify small molecule agonists of the TGF-beta/Smad signaling pathway - cell viability counter screen (AID 1346829); note: top concentration of the series differs between compounds; nearly all actives have a fitted effect of over 45% in size
How it was run: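 CellTiter-Glo luminescence readout; SBE-bla HEK 293T cells, overnight plating, compound 5 hr at 37 C/5% CO2, then bla substrate 2 hr RT, then CellTiter-Glo 30 min RT.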

[10] = qHTS assay to identify small molecule agonists of the TGF-beta/Smad signaling pathway (AID 1346859; active = well fitted activation curve with a large enough effect in the signal ratio in the repeat runs, not every such curve was filed as active; the % refers to the signal ratio; note: series mostly up to about 77 µM)
How it was run: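 Read-out: fluorescence at 460 and 530 nm (405 nm excitation) after a 2 hr room-temperature incubation with beta-lactamase FRET substrate. SBE-bla HEK 293T cells had been treated with test compounds for 5 hr at 37 C.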

[11] = molecular target: Thyrotropin-releasing hormone receptor (Homo sapiens) (UniProt P34981); experiment: qHTS assay to identify small molecule antagonists of the thyrotropin-releasing hormone receptor (TRHR) signaling pathway (AID 1346877; active = well fitted inhibition curve with a large enough effect in the repeat runs, not every such curve was filed as active; note: series mostly up to about 51 µM)
How it was run: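 Human TRHR in HEK293 cells; inhibition of the intracellular calcium rise triggered by 1 nM TRH was followed by fluorescence over 3 min. Compounds were run at 15 concentrations, three replicates each.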

[12] = molecular target: Thyrotropin-releasing hormone receptor (Homo sapiens) (UniProt P34981); experiment: qHTS assay to identify small molecule agonists of the thyrotropin-releasing hormone receptor (TRHR) signaling pathway (AID 1346891; calls by dose curve;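 note: HEK293 cells expressing TRHR with calcium dye readout; series mostly up to about 58 µM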)
How it was run: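 HEK293/TRHR cells, 1500 per well, 18 h 37 °C; Ca dye 2 h 37 °C; pin-tool compound addition (agonist mode); kinetic fluorescence 3 min, 1 s reads; 15 concentrations, triplicate.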

[13] = Human pregnane X receptor (PXR) small molecule agonists, qHTS cell viability counter screen (AID 1346977); note: nearly all actives have a fitted effect of over 50% in size
How it was run: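 Fluorescence read-out (CellTiter-Fluor) of viability in PXR-Luc HepG2 cells, multiplexed with the luciferase agonist read. Compounds in DMSO added after 5hr plating; 24hr total exposure at 37C, 5% CO2.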

[14] = Caspase-3/7 induction in HepG2 cells by small molecules, qHTS assay (AID 1346978); note: nearly all actives have a fitted effect of over 15% in size
How it was run: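 Caspase-3/7 induction was measured by Caspase-Glo 3/7 luminescence (30 min, room temperature) after a 17 hr compound exposure of wild-type HepG2 cells seeded at 2,000 per well and pre-incubated 5 hr.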

[15] = Caspase-3/7 induction in CHO-K1 cells by small molecules, qHTS cell viability counter screen (AID 1346979); note: nearly all actives have a fitted effect of over 35% in size
How it was run: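 CHO-K1 wt, 1,500 cells/well; 5hr pre-incubation 37C/5% CO2; compound pin transfer (DMSO); 16hr exposure; CellTiter-Fluor added, 1hr, fluorescence read.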

[16] = Caspase-3/7 induction in CHO-K1 cells by small molecules, qHTS assay (AID 1346980); note: nearly all actives have a fitted effect of over 15% in size
How it was run: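 Luminescent Caspase-Glo 3/7 read (30min, room temperature) quantified apoptosis induction. Cells were wild-type CHO-K1, treated with compound for 17hr at 37 C and 5% CO2.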

[17] = Caspase-3/7 induction in HepG2 cells by small molecules, qHTS cell viability counter screen (AID 1346981); note: series mostly up to about 92 µM; nearly all actives have a fitted effect of over 30% in size
How it was run: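 The parent HepG2 line is plated at 2,000 cells per well and rested 5 hr before compound pinning from DMSO stocks. Following a 16-hr treatment at 37 C, a fluorogenic live-cell substrate (CellTiter-Fluor) reports viability after 1 hr.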

[18] = molecular target: Nuclear receptor subfamily 1 group I member 2 (Homo sapiens) (UniProt O75469); experiment: Human pregnane X receptor (PXR) small molecule agonists, qHTS assay (AID 1346982); note: nearly all actives have a fitted effect of over 35% in size
How it was run: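 After plating in 5% charcoal-stripped FBS and a 5 hr rest, PXR-Luc HepG2 cells received compounds in DMSO. Following 24 hr at 37 C, ONE-Glo was added and light output read.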

[19] = qHTS assay to identify small molecule agonists of the estrogen receptor alpha (ER-alpha) signaling pathway in the presence of an antagonist - cell viability counter screen (AID 1259386);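 note: series mostly up to about 92 µM; cells exposed to compounds for 22 h at 37 °C before the viability read; nearly all actives have a fitted effect of over 30% in size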
How it was run: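 Steps: 5-day stripped-FBS culture; seed and incubate 24hr; add ICI-182,780 (10.0nM final); pin 15-point compound titration; incubate 22hr at 37C; add CellTiter-Fluor at 21hr; read fluorescence.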

[20] = molecular target: Nuclear receptor subfamily 1 group I member 2 (Rattus norvegicus) (UniProt Q9R1A7); experiment: Rat pregnane X receptor (rPXR) activation by small molecules, qHTS assay (AID 1346983); conditions: rPXR luciferase reporter cells, One-Glo luminescence, 24 h; max activation: hits give high values; note: nearly all actives have a fitted effect of over 20% in size
How it was run: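 Luminescent readout (One-Glo luciferase, 30 min room temperature) followed 24 hr compound treatment at 37 C of rPXR cells plated 2,000 per well and preincubated 5hr; qHTS format with compounds delivered in DMSO.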
% is set by controls: 0 for no effect and ±100 for the full control effect.

Progesterone receptor (Homo sapiens), sequence (P06401 whole entry, looked up): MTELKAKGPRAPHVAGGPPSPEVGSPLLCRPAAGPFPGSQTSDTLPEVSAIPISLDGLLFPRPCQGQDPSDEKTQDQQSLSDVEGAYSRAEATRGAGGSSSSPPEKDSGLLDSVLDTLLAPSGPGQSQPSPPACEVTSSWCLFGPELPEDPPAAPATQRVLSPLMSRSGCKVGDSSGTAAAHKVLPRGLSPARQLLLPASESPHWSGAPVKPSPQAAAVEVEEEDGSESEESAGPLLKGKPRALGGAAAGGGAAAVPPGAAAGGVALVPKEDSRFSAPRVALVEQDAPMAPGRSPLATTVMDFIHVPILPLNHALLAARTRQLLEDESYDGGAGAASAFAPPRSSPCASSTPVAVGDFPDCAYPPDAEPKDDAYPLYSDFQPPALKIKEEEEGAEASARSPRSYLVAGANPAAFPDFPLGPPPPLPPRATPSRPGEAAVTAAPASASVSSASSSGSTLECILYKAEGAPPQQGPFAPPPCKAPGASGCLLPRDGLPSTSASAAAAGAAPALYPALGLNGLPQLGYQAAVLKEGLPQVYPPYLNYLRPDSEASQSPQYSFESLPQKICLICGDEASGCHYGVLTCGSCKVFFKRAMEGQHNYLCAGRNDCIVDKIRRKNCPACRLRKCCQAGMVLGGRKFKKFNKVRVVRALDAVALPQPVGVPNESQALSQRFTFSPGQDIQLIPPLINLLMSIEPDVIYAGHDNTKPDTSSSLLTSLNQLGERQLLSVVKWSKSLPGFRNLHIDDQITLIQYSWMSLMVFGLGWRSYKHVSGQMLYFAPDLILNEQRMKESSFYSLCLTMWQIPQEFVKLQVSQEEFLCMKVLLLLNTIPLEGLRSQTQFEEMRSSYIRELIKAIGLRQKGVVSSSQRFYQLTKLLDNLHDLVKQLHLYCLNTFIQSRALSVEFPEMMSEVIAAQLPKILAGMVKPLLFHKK
Thyrotropin receptor (Homo sapiens), sequence (P16473 whole entry, looked up): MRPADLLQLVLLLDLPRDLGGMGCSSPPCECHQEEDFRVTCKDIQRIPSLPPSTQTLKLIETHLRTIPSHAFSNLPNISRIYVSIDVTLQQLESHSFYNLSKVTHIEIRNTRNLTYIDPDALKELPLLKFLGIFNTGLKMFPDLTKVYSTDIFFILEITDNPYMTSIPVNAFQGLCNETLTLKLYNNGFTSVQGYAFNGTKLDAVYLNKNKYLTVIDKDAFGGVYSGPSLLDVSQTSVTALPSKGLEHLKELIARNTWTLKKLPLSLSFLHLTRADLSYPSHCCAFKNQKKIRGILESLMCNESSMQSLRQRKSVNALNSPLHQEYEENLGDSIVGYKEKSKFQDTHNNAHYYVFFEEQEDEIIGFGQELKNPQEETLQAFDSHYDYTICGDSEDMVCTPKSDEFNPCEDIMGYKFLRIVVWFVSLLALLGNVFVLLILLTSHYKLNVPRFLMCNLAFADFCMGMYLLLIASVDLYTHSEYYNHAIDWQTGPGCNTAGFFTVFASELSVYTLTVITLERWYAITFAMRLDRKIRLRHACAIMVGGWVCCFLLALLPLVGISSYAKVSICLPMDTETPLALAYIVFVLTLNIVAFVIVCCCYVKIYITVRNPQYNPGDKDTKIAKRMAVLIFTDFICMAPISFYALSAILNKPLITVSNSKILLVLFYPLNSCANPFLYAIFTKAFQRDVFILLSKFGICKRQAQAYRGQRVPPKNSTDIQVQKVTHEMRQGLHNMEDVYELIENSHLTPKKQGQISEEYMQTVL
Nuclear receptor subfamily 1 group I member 2 (Homo sapiens), sequence (O75469 whole entry, looked up): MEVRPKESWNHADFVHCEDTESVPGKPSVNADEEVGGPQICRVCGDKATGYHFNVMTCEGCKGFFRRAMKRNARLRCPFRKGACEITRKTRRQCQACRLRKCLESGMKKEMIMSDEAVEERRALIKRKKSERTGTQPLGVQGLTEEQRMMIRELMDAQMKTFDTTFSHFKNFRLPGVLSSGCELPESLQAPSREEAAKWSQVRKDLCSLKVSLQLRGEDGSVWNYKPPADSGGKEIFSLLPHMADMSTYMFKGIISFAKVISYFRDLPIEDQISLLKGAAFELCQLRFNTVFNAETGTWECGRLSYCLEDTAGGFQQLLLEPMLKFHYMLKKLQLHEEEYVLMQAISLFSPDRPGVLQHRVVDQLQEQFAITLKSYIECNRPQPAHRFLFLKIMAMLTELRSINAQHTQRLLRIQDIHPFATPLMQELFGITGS
Nuclear receptor subfamily 1 group I member 2 (Rattus norvegicus), sequence (Q9R1A7 whole entry, looked up): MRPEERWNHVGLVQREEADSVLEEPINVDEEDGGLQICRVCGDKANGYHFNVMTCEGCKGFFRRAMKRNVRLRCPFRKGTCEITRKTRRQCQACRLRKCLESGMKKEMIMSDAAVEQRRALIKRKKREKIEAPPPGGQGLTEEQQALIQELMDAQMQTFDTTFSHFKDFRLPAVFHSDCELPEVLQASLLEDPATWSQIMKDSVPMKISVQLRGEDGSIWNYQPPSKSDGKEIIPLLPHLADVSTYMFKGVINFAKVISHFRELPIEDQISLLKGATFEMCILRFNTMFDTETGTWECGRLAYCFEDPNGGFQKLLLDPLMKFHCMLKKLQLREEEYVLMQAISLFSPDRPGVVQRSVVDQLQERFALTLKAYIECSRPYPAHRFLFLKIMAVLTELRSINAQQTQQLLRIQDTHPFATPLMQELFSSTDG
Thyrotropin-releasing hormone receptor (Homo sapiens), sequence (P34981 whole entry, looked up): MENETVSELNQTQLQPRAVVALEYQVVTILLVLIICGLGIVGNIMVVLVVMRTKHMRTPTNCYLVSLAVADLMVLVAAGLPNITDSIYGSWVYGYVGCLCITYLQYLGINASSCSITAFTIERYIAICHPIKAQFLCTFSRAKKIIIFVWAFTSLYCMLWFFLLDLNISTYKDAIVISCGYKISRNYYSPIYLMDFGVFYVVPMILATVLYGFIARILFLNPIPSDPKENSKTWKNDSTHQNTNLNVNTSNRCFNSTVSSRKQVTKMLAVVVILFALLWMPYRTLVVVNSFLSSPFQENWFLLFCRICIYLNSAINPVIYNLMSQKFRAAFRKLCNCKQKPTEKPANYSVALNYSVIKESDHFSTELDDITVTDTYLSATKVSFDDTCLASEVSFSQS
Estrogen receptor (Homo sapiens), sequence (P03372 whole entry, looked up): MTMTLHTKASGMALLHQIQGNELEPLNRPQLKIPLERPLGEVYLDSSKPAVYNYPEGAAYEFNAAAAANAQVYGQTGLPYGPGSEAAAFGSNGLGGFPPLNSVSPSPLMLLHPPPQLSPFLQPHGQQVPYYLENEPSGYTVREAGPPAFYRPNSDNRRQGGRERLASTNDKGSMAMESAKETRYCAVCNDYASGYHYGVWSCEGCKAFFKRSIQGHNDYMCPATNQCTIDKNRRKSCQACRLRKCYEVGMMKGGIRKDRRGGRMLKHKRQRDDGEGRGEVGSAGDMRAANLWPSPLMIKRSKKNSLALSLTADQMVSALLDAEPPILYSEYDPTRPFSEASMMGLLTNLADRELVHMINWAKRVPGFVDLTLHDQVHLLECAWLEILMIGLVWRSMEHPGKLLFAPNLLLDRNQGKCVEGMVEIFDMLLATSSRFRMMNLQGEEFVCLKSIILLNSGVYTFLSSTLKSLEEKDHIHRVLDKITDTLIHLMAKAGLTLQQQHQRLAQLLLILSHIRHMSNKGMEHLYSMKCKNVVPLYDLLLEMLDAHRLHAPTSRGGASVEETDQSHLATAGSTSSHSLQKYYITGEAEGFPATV

c1coc(Cn2cccc2)c1
inactive: Potency [1] | outcome [2] | outcome [3] | Potency [4] | Potency [5] | outcome [6] | Potency [7] | outcome [8] | outcome [9] | outcome [10] | outcome [11] | Potency [12] | outcome [13] | outcome [14] | Potency [15] | outcome [16] | outcome [17] | Potency [18]

COc1cnc(NS(=O)(=O)c2ccc(N)cc2)nc1
inactive: Potency [1] | outcome [2] | outcome [3] | outcome [19] | Potency [4] | outcome [6] | Potency [7] | outcome [9] | outcome [10] | outcome [11] | Potency [12] | outcome [13] | outcome [14] | Potency [15] | outcome [16] | outcome [17] | Potency [18] | max activation [20] -1.37%

O=C(CCBr)N1CCN(C(=O)CCBr)CC1
inactive: Potency [1] | outcome [2] | outcome [3] | outcome [19] | Potency [4] | Potency [7] | outcome [8] | outcome [9] | outcome [10] | outcome [11] | Potency [12] | outcome [13] | outcome [14] | Potency [15] | outcome [16] | outcome [17] | Potency [18] | max activation [20] -2.92%

Nc1cc(S(=O)(=O)O)ccc1O
inactive: Potency [1] | outcome [2] | outcome [19] | Potency [4] | Potency [5] | outcome [6] | Potency [7] | outcome [8] | outcome [9] | outcome [10] | outcome [11] | Potency [12] | outcome [13] | outcome [14] | Potency [15] | outcome [16] | outcome [17] | Potency [18]

CC(C)=CCC/C(C)=C\C#N
inactive: Potency [1] | outcome [2] | outcome [3] | outcome [19] | Potency [4] | outcome [8] | outcome [10] | outcome [11] | Potency [12] | outcome [13] | outcome [14] | Potency [15] | outcome [16] | outcome [17] | Potency [18]

C[n+]1ccccc1/C=N/O
inactive: Potency [1] | outcome [2] | outcome [3] | Potency [4] | Potency [5] | Potency [7] | outcome [8] | outcome [9] | outcome [10] | outcome [11] | Potency [12] | outcome [13] | Potency [15] | outcome [16] | outcome [17] | Potency [18] | max activation [20] -0.461%

C[C@@H]1CC[C@@]2(OC1)O[C@H]1C[C@H]3[C@@H]4CC[C@H]5C[C@@H](O)CC[C@]5(C)[C@H]4CC(=O)[C@]3(C)[C@H]1[C@@H]2C
inactive: activation [1] 0.597% [at 8.39 µM] | cAMP activity change [2] -0.224% [at 8.39 µM] | activity change, negative = inhibition [3] -0.41% [at 8.39 µM] | activation [4] -0.697% [at 8.39 µM] | activity change, negative = inhibition [5] 17.4% [at 8.39 µM] | activity change, negative = cytotoxicity [6] 12.3% [at 8.39 µM] | activity change, negative = cytotoxicity [7] 3.64% [at 8.39 µM] | viability change, negative = cytotoxic [8] -1.38% [at 6.97 µM] | activity change, negative = cytotoxicity [9] -1.03% [at 6.97 µM] | activation [10] -4.07% [at 6.97 µM] | activity, negative = inhibition [11] 1.5% [at 4.65 µM] | activation [12] -0.339% [at 5.23 µM] | activity change, negative = cytotoxicity [13] 11.4% [at 8.39 µM] | caspase activation [14] 0.244% [at 8.39 µM] | activity change, negative = cytotoxicity [15] 2.81% [at 8.39 µM] | caspase-3/7 activation [16] -0.713% [at 8.39 µM] | activity change, negative = cytotoxicity [17] 6.1% [at 8.39 µM] | activation [18] -7.1% [at 8.39 µM] | max activation [20] -0.0535%

COCCCOc1cc(C[C@@H](C[C@H](N)[C@@H](O)C[C@H](C(=O)NCC(C)(C)C(N)=O)C(C)C)C(C)C)ccc1OC
inactive: Potency [1] | outcome [2] | outcome [3] | outcome [19] | Potency [4] | outcome [6] | Potency [7] | outcome [9] | outcome [11] | Potency [12] | outcome [13] | outcome [14] | Potency [15] | outcome [16] | outcome [17] | Potency [18]

From PubChem BioAssay (Tox21)
